The results in this text go back to PubChem BioAssay AID1224853 (National Center for Advancing Translational Sciences (NCATS), 2016).

Inconclusive results are not listed. Activity calls are given as the source filed them. Calls follow the shape of the dose curve; as a rule, active = well fitted inhibition curve with a large enough effect; inconclusive = small, poorly fitted or top-dose-only effect; inactive = no such curve, though single readings can be large or run the other way.

A short description of this assay: Confirmation assay for measurement of the activity of small molecule inhibitors on Zika virus induced Caspase-3 activity in human astrocytoma cells. The following applies: SNB-19 ZIKV-induced caspase-3/7, luminescence, 6 h; series mostly up to 46.1 µM; activity change, negative = inhibition: at the top concentration. From the text: National Center for Advancing Translational Sciences [NCATS] Johns Hopkins University School of Medicine Florida State University Assay Overview: Increase in the Caspase-3 activity indicates an activation of apoptosis cell death pathway caused by Zika virus infection in certain types of neuronal cells including human neural progenitor cells (hNPCs), astrocytes, and astrocytoma cell line (SNB-19). This cell-based caspase-3 activity assay measures the increased caspase-3 activity in the astrocytoma cell line (SNB-19) after a 6-hour Zika virus infection with a luminescence readout. A decrease in the luminescence signal in this assay by small molecule treatment indicates an inhibitory effect of that small molecule on the Zika virus induced caspase-3 activity that may correlate with its effect on reduction of Zika virus caused cell death.
Assay Protocol Summary: The medium for SNB-19 cells is composed of RPMI 1640 (ATCC, Cat.# 30-2001), 10% fetal bovine serum (FBS) (GE healthcare Life Sciences, Cat.# SH30071.03), and 1% Pen/Strep (Gibco, Cat.# 15140-122). A Caspase-Glo 3/7 assay kit (catalog number G8092; Promega, Madison, WI) was used to detect caspase-3 activity induced by Zika virus infection in human cells. The reagent mixture was reconstituted as described in the protocol from the manufacturer. Polystyrene tissue culture treated and PDL coated white plates were obtained from Greiner Bio-One (Monroe, NC). Cells were seeded in 384- or 1536-well assay plates and cultured at 37 C with 5% CO2 for 16 to 20 hours. The typical cell seeding density in the 1536-well plate assay is 250 cells/well in 3ul medium for SNB-19 cells in tissue culture treated plates. Compounds were added to cells and incubated for one hour before addition of ZIKV solution to cells (2 FFU/cell). After incubation at 37 C with 5% CO2 for 6 hours, the reagent mixture of Caspase-Glo 3/7 assay kit was added to each well, followed by incubation at room temperature for 30 minutes. The luminescence intensity of the assay plates was measured using a ViewLux plate reader (PerkinElmer). Data were normalized by using the cell-containing wells without ZIKV as a negative control (0% induction of caspase 3/7 activity) and wells containing ZIKV infected cells (Caspase-3 activity induced) as a positive control (100% induction of caspase 3 activity). The percentage inhibitions of the increased Caspase-3 activity by small molecule inhibitors were then calculated.
Regarding `CC(=C(CCOC(=O)C(C)C)SSC(CCOC(=O)C(C)C)=C(C)N(C=O)Cc1cnc(C)nc1N)N(C=O)Cc1cnc(C)nc1N`, the “activity change, negative = inhibition” value was -17% (inactive).

Consider `COc1ccnc2c1CCCCC2S(=O)c1nc2ccccc2[nH]1` (stereo not given), for which the “activity change, negative = inhibition” value was -5.51% (inactive).

As to `CC(C(=O)O)c1ccc(C(=O)c2cccs2)cc1` (stereo not given), the Potency is 17.3 µM (active).

On to `Cc1ccc(C(=O)c2ccc(CC(=O)O)n2C)cc1`, for which the “activity change, negative = inhibition” value is -24.3% (inactive).

As for `Oc1ccc(/C=C/c2cc(O)cc(O)c2)cc1`, the Potency was 13.8 µM (active).

With `O=C(O)Cc1ccc(-c2ccccc2)cc1`, the “activity change, negative = inhibition” value is -25.3% (inactive).

With `CCCCCCCCCCCC(=O)[O][Sn]([CH2]CCC)([CH2]CCC)[O]C(=O)CCCCCCCCCCC`, the “activity change, negative = inhibition” value is 4.51% (inactive).

Turning to `O=C(Nc1ccc(OC(F)(F)F)cc1)c1sccc1NCc1ccnc2ccccc12`, the Potency is 6.9 µM (active).

As to `Cc1cccc(/C=C/c2ccccc2)n1`, the Potency was 12.3 µM (active).

For `CN(C)c1ccc(/C=C2\C(=O)Nc3ccccc32)cc1`, the Potency was 10.9 µM (active).

As to `Cc1cccc(C#Cc2ccccc2)n1`, the Potency is 4.89 µM (active).

With `CC(C)OC(=O)CCCC=CC[C@@H]1[C@H](C=C[C@@H](O)COc2cccc(C(F)(F)F)c2)[C@H](O)C[C@@H]1O`, the “activity change, negative = inhibition” value was 16.3% (inactive).

Take `CC(=NNC(=S)N1CCC1)c1ccccn1`: the “activity change, negative = inhibition” value was 36.6% (inactive).

Regarding `CC(C)c1ccc2oc3nc(N)c(C(=O)O)cc3c(=O)c2c1`, the Potency was 1.95 µM (active).

In the case of `C[C@@H](N)c1ccc(C(=O)Nc2ccnc3[nH]ccc23)cc1`, the “activity change, negative = inhibition” value is -12% (inactive).

In the case of `O=C1C(Cl)=C(NCCN2CCOCC2)C(=O)c2ncccc21`, the Potency is 5.48 µM (active).

For `CC[C@@]1(O)C[C@H](O[C@H]2C[C@H](N(C)C)[C@H](O[C@H]3C[C@H](O)[C@H](O[C@H]4CCC(=O)[C@H](C)O4)[C@H](C)O3)[C@H](C)O2)c2c(cc3c(c2O)C(=O)c2c(O)cccc2C3=O)[C@@H]1C(=O)OC`, the “activity change, negative = inhibition” value is -13.4% (inactive).

For `NC(=O)c1cccc2[nH]c(-c3ccc([C@H]4CCCN4)cc3F)nc12`, the Potency was 17.3 µM (active).

As to `O=C(/C=C/c1ccc(O)cc1)c1ccc(O)cc1O`, the Potency is 2.45 µM (active).

As to `CN(C)CCCSc1ccccc1NC(=O)/C=C/c1ccccc1`, the Potency was 8.69 µM (active).

As to `N[C@H](CSC(c1ccccc1)(c1ccccc1)c1ccccc1)C(=O)O`, the “activity change, negative = inhibition” value was 14.3% (inactive).

Consider `CS(=O)(=O)c1ccc(-c2cn3ccccc3n2)cc1`, for which the Potency was 4.35 µM (active).

With `NC(N)=NN=C(/C=C/c1ccc([N+](=O)[O-])o1)/C=C/c1ccc([N+](=O)[O-])o1`, the “activity change, negative = inhibition” value was -27.2% (inactive).

In the case of `COc1ccc(NC(=O)/C=C/c2ccc(Cl)cc2)cc1`, the Potency was 3.46 µM (active).

For `Cc1cc(O)c2ccccc2c1O`, the “activity change, negative = inhibition” value is -11.1% (inactive).

As for `CN1CC(=O)N2C(Cc3c([nH]c4ccccc34)[C@H]2c2ccc3c(c2)OCO3)C1=O` (stereo not given in full), the “activity change, negative = inhibition” value was 1.76% (inactive).

For the molecule `COc1cc2nc(N3CCN(C(=O)C4CCCO4)CC3)nc(N)c2cc1OC` (stereo not given), the Potency is 17.3 µM (active).

Take `CC=CC[C@@H](C)C(=O)[C@H]1C(=O)N[C@@H](C(C)C)C(=O)N(C)CC(=O)N(C)[C@@H](CC(C)C)C(=O)N[C@@H](C(C)C)C(=O)N(C)[C@@H](CC(C)C)C(=O)N[C@@H](C)C(=O)N[C@H](C)C(=O)N(C)[C@@H](CC(C)C)C(=O)N(C)[C@@H](CC(C)C)C(=O)N(C)[C@@H](C(C)C)C(=O)N1C`: the “activity change, negative = inhibition” value was 9.07% (inactive).

`CCC(C)SSc1ncc[nH]1` (stereo not given): the “activity change, negative = inhibition” value was 1.05% (inactive).

As to `CN(C)c1ccc(N=NS(=O)(=O)O)cc1`, the “activity change, negative = inhibition” value was -21.5% [at 88.3 µM] (inactive).

Take `Nc1ccc(-c2ccc3ccccc3n2)cc1`: the Potency was 6.9 µM (active).

For `OCc1ccc(-c2ccc(-c3ccc(CO)s3)o2)s1`, the Potency was 0.218 µM (active).

`CC(C)(C)OC(=O)CN(Cc1ccc(Cl)cc1)Cc1ccc([N+](=O)[O-])s1`: the “activity change, negative = inhibition” value was -11.8% [at 88.3 µM] (inactive).

`CCCCCCOc1ccccc1C(N)=O`: the “activity change, negative = inhibition” value is 8.7% (inactive).

Consider `CN(C)c1cc(NC(=O)CNC(C)(C)C)c(O)c2c1C[C@@H]1C[C@H]3[C@H](N(C)C)C(=O)C(C(N)=O)=C(O)[C@@]3(O)C(=O)C1=C2O`, for which the “activity change, negative = inhibition” value was -7.85% (inactive).

For `CCCS(=O)c1ccc2nc(NC(=O)OC)[nH]c2c1` (stereo not given), the Potency was 21.8 µM (active).

Regarding `O=C(O)c1cc([N+](=O)[O-])ccc1NCCCc1ccccc1`, the Potency was 19.5 µM (active).

On to `c1ccc2[nH]c(-c3cscn3)nc2c1`, for which the Potency is 12.3 µM (active).

For `O=C(Nc1cc2cc[nH]c2cn1)c1ccccc1`, the Potency was 4.35 µM (active).

As to `O=S(=O)(O)c1ccc2nc(-c3ccccc3)[nH]c2c1`, the Potency was 1.73 µM (active).
